In the library only some 1.7% were active in any assay of this set; here they are far more common.
PTHR1 ag: activates the human parathyroid hormone receptor PTHR1; Q03431; HEK293 GP2 PTHR1 cells, GloSensor cAMP luminescence, 1 h; Potency, µM (titrated, usually from 115 µM), most hits filed as activators; actives 0.075% (n = 410,000); AID 743266; further: nearly all actives have a fitted effect of over 55% in size
Target sequence (Q03431 whole entry, looked up): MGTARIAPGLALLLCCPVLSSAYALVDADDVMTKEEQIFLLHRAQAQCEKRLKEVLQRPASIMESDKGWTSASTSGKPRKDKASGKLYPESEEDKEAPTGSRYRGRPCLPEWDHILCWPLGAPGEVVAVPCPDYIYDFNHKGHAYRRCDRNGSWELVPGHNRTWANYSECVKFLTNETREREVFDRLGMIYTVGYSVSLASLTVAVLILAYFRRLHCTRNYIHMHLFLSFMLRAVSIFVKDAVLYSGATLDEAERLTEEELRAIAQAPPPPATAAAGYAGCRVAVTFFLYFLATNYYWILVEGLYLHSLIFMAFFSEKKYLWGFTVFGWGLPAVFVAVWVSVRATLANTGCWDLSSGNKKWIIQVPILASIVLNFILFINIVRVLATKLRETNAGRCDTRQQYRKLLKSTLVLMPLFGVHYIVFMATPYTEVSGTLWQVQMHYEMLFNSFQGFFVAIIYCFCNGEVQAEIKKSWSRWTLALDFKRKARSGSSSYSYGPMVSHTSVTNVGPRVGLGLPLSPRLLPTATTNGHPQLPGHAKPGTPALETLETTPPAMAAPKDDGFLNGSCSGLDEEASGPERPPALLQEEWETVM
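HEK-293-derived GP2 cells expressing PTHR1 and a GloSensor cAMP reporter, 3,000/well, plated overnight, given luciferin plus IBMX (each 0.5 mM as added) for 1 h at 37 °C, then compound for 1 h at 37 °C. Luminescence was read after 15 min at room temperature.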
GLP1R inv ag: inverse agonists of human GLP-1 receptor; P43220; HEK293 GLP-1R CRE-luciferase, luminescence, 24 h; GLP-1R form is constitutively active; Potency, µM (highest dose often 38.3 µM), most hits filed as inhibitors; actives 1.6% (n = 410,000); AID 624417; further: nearly all actives have a fitted effect of over 55% in size
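Assay principle: reduced luminescence from a cAMP-responsive reporter in HEK293 cells co-expressing a constitutively active GLP-1R. Conditions: 24 hr compound incubation, 37 deg C, 5% CO2.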
GLP1R ag: GLP-1 receptor (human) agonism; AID 624172; HEK293 GLP-1R CRE-luciferase, luminescence, 4-6 h; cells express a hypersensitive GLP-1R form; Potency, µM (series often up to 45.6 µM), most hits filed as activators; actives 0.007% (n = 380,000); P43220
GLP1R cytotox: cytotoxicity counter-screen for GLP-1 receptor inverse agonists; HEK293 cAMP-luciferase reporter cells, luminescence, 24 h; Potency, µM (doses to about 38.3 µM), actives largely listed as inhibitors; actives 0.13% (n = 410,000);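 further: loss of luciferase light is scored as toxicity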
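Cells in DMEM/10% Nu serum/1% pen-strep, 1536-well format. Pre-incubated 12 h, dosed with 23 nL compound, incubated a further 24 h. Luciferase detection, 12 min at room temp, luminescence.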
Each line names hits and unclear results; the compound was inactive in the other large screens. The call rests on the fitted dose curve; in most records, active means well fitted curve in the direction sought with a large enough effect; inconclusive means small, poorly fitted or top-dose-only effect, or another doubt; inactive means no such curve, though single readings can be large; an effect the other way counts as inactive or inconclusive.

O=C(Nc1cc(Cl)cc(Cl)c1)c1cccc(OC(F)F)c1	GLP1R inv ag 13µM
CC1=Nc2cc(C(=O)NCCc3ccc(Cl)cc3)ccc2Sc2c(C)ccc(C)c21	GLP1R inv ag 2.82µM, GLP1R cytotox inconclusive
CC(=O)NCCC(=O)N1CCc2c([nH]c3ccccc23)C1c1cccc(C)c1 (centres undefined)	GLP1R inv ag inconclusive
O=C(CSc1cn(CC(=O)N2CCCCC2)c2ccccc12)NCc1ccccc1Cl	GLP1R inv ag inconclusive (no result: GLP1R ag)
CCc1ccc(NC(=O)Nc2cn(C)c(=O)c3ccccc23)cc1	none (no result: GLP1R ag)
COc1ccc(/C=N/Nc2ncnc3sc(C)c(C)c23)cc1	GLP1R inv ag 8.9µM, GLP1R cytotox inconclusive
N#CCCN(NC(=O)OCc1ccccc1)C(=O)OCc1ccccc1	none
CCOC(=O)c1c(C)sc(-c2c(-c3ccc4c(c3)OCCO4)[nH]c3c2c(=O)[nH]c(=O)n3C)c1O	none (no result: GLP1R ag)
Cc1ccccc1Cn1nc(C)c(NC(=O)c2cc(CC(C)C)on2)c1C	GLP1R inv ag inconclusive
CCN1CCN(C(=O)/C=C/c2ccc(C)o2)CC1	none
O=C(Nc1ccc(Cl)cc1)Nc1ccccc1C(=O)O	GLP1R inv ag inconclusive
CC(=O)n1cc(Nc2ccccc2C(=O)O)c2ccccc21	none
COc1ccc(C(=O)NN/C(C)=C/C(=O)C(F)(F)C(F)(F)C(F)(F)F)cc1	GLP1R inv ag 5.01µM
Cc1ccc(C2NC(c3ccc(C)cc3)C([N+](=O)[O-])C(C)(C)C2[N+](=O)[O-])cc1 (centres undefined)	GLP1R inv ag inconclusive
CCn1cc(CCCC(=O)NCc2cccc(OC)c2)c2ccccc21	GLP1R inv ag 10µM
COc1ccc(NC(=O)C2CCN(c3cc(C)nc(-c4ccccc4)n3)CC2)cc1	GLP1R inv ag inconclusive, GLP1R cytotox inconclusive
CCOc1cccc(C2c3[nH]c4ccccc4c3CCN2C(=O)c2ccccc2F)c1 (centres undefined)	GLP1R inv ag 5.6µM (no result: GLP1R ag)
CCOc1cc(C(=O)NCC(C)(C)CNC(=O)c2cc(OCC)c(OCC)c(OCC)c2)cc(OCC)c1OCC	GLP1R inv ag 10µM
COc1ccccc1CNC(=O)c1cc2ccc3ccc(C)[nH]c3c2n1	GLP1R inv ag 10µM
COc1ccc(CCNC(=O)C(C)n2nc(C)c3sc4ccccc4c3c2=O)cc1OC (centres undefined)	PTHR1 ag inconclusive (no result: GLP1R ag)
O=C(CC1N=C2c3ccccc3N=C(SCc3ccccc3F)N2C1=O)NCc1ccc2c(c1)OCO2 (centres undefined)	none (no result: GLP1R ag)
CCOc1ccc(C(=O)OC2CCN(C)CC2)cc1	GLP1R inv ag 4µM
COc1ccccc1N1CCN(c2nc3ccccc3n3cnnc23)CC1	none (no result: GLP1R ag)
Cc1cc(C)c(NC(=S)N(CCN2CCCCC2)Cc2ccco2)c(C)c1	GLP1R inv ag inconclusive, GLP1R cytotox inconclusive
Cc1ccc(CNC(=O)c2c3c(nc4ccccc24)C(=O)N(C2CCCCC2)C3)cc1	GLP1R inv ag 11.2µM (no result: GLP1R ag)
CCOc1cc(Cn2c(-c3ccc(O)c(OCC)c3)nc3ccccc32)ccc1O	GLP1R inv ag inconclusive (no result: GLP1R ag)
Cc1nn(C(C)(C)C)c(OC(=O)c2ccc3c(c2)OCO3)c1Sc1ccccc1	GLP1R inv ag 4.5µM
COc1ccc(S(=O)(=O)N(CC(=O)Nc2cccc(C(F)(F)F)c2)c2ccc(C)cc2)cc1	GLP1R inv ag 10µM
C[C@@H]1CN([C@H](C)CO)C(=O)Cc2cc(NS(=O)(=O)c3ccc(F)cc3)ccc2O[C@H]1CN(C)Cc1ccc(C(=O)O)cc1	none
C=CCNc1nc(NCc2ccc(NC(C)=O)cc2)c2sc(-c3ccccc3)cc2n1	GLP1R inv ag inconclusive, GLP1R cytotox inconclusive
COc1ccc(OCC(=O)Nc2ccc(N3CCN(C(=O)c4ccccc4)CC3)c(Cl)c2)cc1	GLP1R inv ag 10µM
O=C(CN1CCN(Cc2ccccc2)CC1)Nc1ccccc1-c1ccccc1	GLP1R inv ag 2µM
O=C(Nc1ccc(Oc2cccc(C(F)(F)F)c2)nc1)c1ccco1	GLP1R inv ag inconclusive
Cc1cccc(CS(=O)(=O)c2ncc(Cl)c(C(=O)NCc3ccc4c(c3)OCO4)n2)c1	GLP1R inv ag 8.91µM
O=C(Nc1cccc(Cl)c1)Nc1cccc(C(=O)O)c1	GLP1R inv ag inconclusive
Cc1n[nH]c(C)c1S(=O)(=O)N(CC(=O)NCc1ccccc1Cl)c1ccc(C(C)C)cc1	GLP1R inv ag 10µM
O=C(Cc1cccs1)Nc1ccc(-c2nc3ccccc3[nH]2)cc1	GLP1R inv ag 4.5µM
Cc1ccc(-c2nc(CS(=O)(=O)CC(=O)NCCCN(Cc3ccccc3)C(C)C)c(C)o2)cc1	GLP1R inv ag 4.5µM, GLP1R cytotox inconclusive
C[C@@H]1CN([C@H](C)CO)C(=O)Cc2cc(NS(=O)(=O)c3ccc(Cl)cc3)ccc2O[C@H]1CN(C)Cc1ccc(C(F)(F)F)cc1	GLP1R inv ag 10µM
Cc1cccc(-c2noc(CCC(=O)NCCc3ccccc3)n2)c1	GLP1R inv ag inconclusive
CCOc1ccc(-n2cc(-c3ccccc3)c3c(N4CCN(c5ccccc5OC)CC4)ncnc32)cc1	none (no result: GLP1R ag)
COCc1ccc(C(=O)Nc2cccc(S(=O)(=O)N(C)c3ccccc3)c2)cc1	GLP1R inv ag inconclusive, GLP1R cytotox inconclusive
COc1cccc2cc(C(=O)Nc3ccc(CC(=O)O)cc3)c(=O)oc12	none
COc1ccc(-c2nc(CCNC(=O)c3c(F)cccc3Cl)cs2)cc1	none (no result: GLP1R ag)
O=C(N/N=C/c1cccc2ccccc12)c1ccncc1	none
COc1ccc(-c2nn(-c3ccccc3)cc2/C=N/O)cc1OC	GLP1R inv ag inconclusive
COc1cccc(CNC(=O)c2ccc(CSc3nc4ccncc4n3Cc3cccc(C)c3)cc2)c1	GLP1R inv ag inconclusive (no result: GLP1R ag)
N#Cc1ccc(S(=O)(=O)N2CCC(Oc3cccc(C(F)(F)F)c3)CC2)cc1	none (no result: GLP1R ag)
C[C@H](CO)N1C[C@H](C)[C@H](CN(C)Cc2ccccc2)Oc2c(NC(=O)Nc3ccc(F)cc3)cccc2C1=O	none
CC(C)(c1ccccc1)c1ccc(OCC2CO2)cc1 (centres undefined)	none
Cc1ccc(NC(=O)CSc2ccccc2)cc1S(=O)(=O)N1CCCCC1	GLP1R inv ag 7.94µM
O=C(Cc1ccccc1)N/N=C/c1ccc2cccc(O)c2n1	GLP1R inv ag inconclusive, GLP1R cytotox 5.6µM
c1ccc(C(c2ccccc2)N2CCN(Cc3nnnn3C3CCCC3)CC2)cc1	GLP1R inv ag 7.9µM
CC1=Nc2cc(C(=O)NCCc3ccccc3)ccc2Sc2c(C)ccc(C)c21	GLP1R inv ag inconclusive, GLP1R cytotox inconclusive
O=C(Nc1ccc(F)cc1)C(Cc1ccccc1)n1cccc1 (centres undefined)	GLP1R inv ag 13µM
Cc1cccc(C)c1OCC(=O)OC/C(O)=C(\C#N)c1nc2ccccc2[nH]1	GLP1R inv ag inconclusive, GLP1R cytotox inconclusive
Cc1cccc(N2CCN(C(=O)C3CCN(S(=O)(=O)Cc4ccccc4)CC3)CC2)c1C	none (no result: GLP1R ag)
COCCNc1nc(NCC2CCCCC2)c2sc(-c3ccccc3)cc2n1	GLP1R inv ag inconclusive, GLP1R cytotox inconclusive
COc1ccc(S(=O)(=O)N=Nc2c(O)[nH]c3ccccc23)cc1	none
